This passage reports outcome and AC50 results from PubChem BioAssay (EPA / NIEHS).

Activity calls are given as the source filed them. The calls were made as follows: active = hit-call score of the fitted dose curve at least 0.9, where 1 is the maximum; inactive = score below 0.9.

The assay in a line: APR_HepG2_MitoticArrest_24hr: Apredica 24-hour HepG2 Assay for Mitotic Arrest (AID 2282910). Conditions: high-content imaging, actives raise or lower the signal. How it is done:
APR_HepG2_24hr is a cell-based, multiplexed-readout assay that uses HepG2, a human liver cell line, with measurements taken at 24 hours after chemical dosing in a 384-well plate.APR_HepG2_MitoticArrest_24hr is one of 10 assay component(s) measured or calculated from the APR_HepG2_24hr assay. It is designed to make measurements of cell phenotype, a form of morphology reporter, as detected with fluorescence intensity signals by HCS Fluorescent Imaging technology.Data from the assay component APR_HepG2_MitoticArrest_24hr was analyzed into 1 assay endpoint. This assay endpoint, APR_HepG2_MitoticArrest_24hr, was analyzed with bidirectional fitting relative to DMSO as the negative control and baseline of activity. Using a type of morphology reporter, measures of protein for gain or loss-of-signal activity can be used to understand the signaling at the pathway-level as they relate to the gene . Furthermore, this assay endpoint can be referred to as a primary readout, because this assay has produced multiple assay endpoints where this one serves a signaling function. To generalize the intended target to other relatable targets, this assay endpoint is annotated to the cell cycle intended target family, where the subfamily is arrest.
Cells were treated with dimethyl sulfoxide (DMSO) as a solvent control at a final concentration of 0.5% v/v or with compounds in DMSO with a resulting final DMSO concentration of 0.5% v/v. Compound treatment was done at concentrations of 0.39, 0.78, 1.56, 3.12, 6.24, 12.5, 25, 50, 100, and 200 uM in duplicate on each plate. Cells were treated with compounds for 1, 24, or 72 hr. Carbonyl […] m-chloro-phenylhydrazone (CCCP) and taxol were used as positive controls for mitochondrial function and cytoskeletal stability, respectively; DMSO served as the negative control for this experiment. Cells were fixed by the direct addition of 50 uL formaldehyde in Hank's Balanced Salt Solution (HBSS) to a final concentration of 3.7%. After incubation in the fixation medium for 30 min at room temperature (293-298 K), cells were rinsed twice with HBSS and treated with cell permeabilization buffer (16 uL of 0.5% Triton X-100) for 10 min at room temperature (293-298 K) before labeling. For mitochondrial membrane potential and mitochondrial measurements, pre-fixed cells were incubated with 50 uL of MitoTracker Red CMXRos (Invitrogen) at a concentration of 250 nM for 30 min before fixation. In the remaining cases, post-fixed cells were labeled by incubation with a multiplexed mixture of primary antibodies in HBSS for 60 min at room temperature (293-298 K) to detect immunoreactivity of c-Jun (1:500), phospho-histone H3 (1:100), phospho-histone H2A.x (1:200), p53 (1:400), alpha-tubulin (1:200) and Hoechst 33342 (2 ug/mL). Cells were labeled for multiplexed imaging on two separate plates: a) Hoechst 33342, MitoTracker Red, phospho-histone H3, and alpha-tubulin, and b) Hoechst 33342, phospho-histone H2A.x, and c-Jun. A final rinse with HBSS (50 uL) was performed before analysis. The primary and secondary antibodies for the proteins were phospho-histone H3 (rabbit anti-phospho-histone H3 and FITC-donkey anti-rabbit IgG), phospho-histone H2A.x (mouse anti-phospho-histone H2A.x and FITC-donkey anti-mouse IgG), c-Jun (rabbit anti-phospho-c-Jun and Cy3-donkey anti-rabbit IgG), p53 (sheep anti-p53 and Cy5-donkey anti-sheep IgG), alpha-tubulin (mouse anti-alpha-tubulin and Cy5-donkey anti-mouse IgG). These antibodies are available as the CellCiphr HepG2 assay kit (Millipore).Digital images of each well were captured using a Cellomics ArrayScan VTI (Thermo Scientific Cellomics) (0.8 NA objective, 0.63x optical coupler, and XF-93 filter set) at 20x magnification. The images were acquired using the autofocus feature of the ArrayScan instrument, which entails the following steps. First, the camera focuses on channel 1 (Hoechst 33342), where nuclei are identified. Second, a Z offset of 1 um is used for capturing mitochondria (MitoTracker Red). […]
With `CC/C(=C\C(=N/O)C(N)=O)C(C)[N+](=O)[O-]` (stereo not given), the molecule was called inactive. With `Nc1cccc(N)c1`, the call was inactive. As for `C=CC(=C)CCC=C(C)C`, the call was inactive. Turning to `C[C@](N)(Cc1ccc(O)c(O)c1)C(=O)O`, the result was inactive. With `CCC(C)(C)C(=O)O[C@H]1C[C@@H](C)C=C2C=C[C@H](C)[C@H](CC[C@@H]3C[C@@H](O)CC(=O)O3)[C@H]21`, the half-maximal activity concentration (AC50) (in general, the concentration at which the activity in the assay is half-maximal) is 2.96 µM (active). `CC[C@H]1OC(=O)[C@H](C)[C@@H](O[C@H]2C[C@@](C)(OC)[C@@H](O)[C@H](C)O2)[C@H](C)[C@@H](O[C@@H]2O[C@H](C)C[C@H](N(C)C)[C@H]2O)[C@](C)(O)C[C@@H](C)C(=O)[C@H](C)[C@@H](O)[C@]1(C)O`: the molecule was classed as inactive. For `Fc1ccccc1[C@@H](F)COC1CCC(Nc2ncnc3[nH]ncc23)CC1` (stereo not given in full), the call was inactive. Turning to `CCOC(=O)c1ccc(C2CCC(NC[C@H](O)COc3ccc(O)c(NS(C)(=O)=O)c3)CC2)cc1` (stereo not given in full), the AC50 was 27.5 µM (active). With `CCN(C(=O)c1cc(C)cc(OC[C@H](C)Nc2ccncc2)c1)C(C)C`, the molecule was classed as inactive. As to `Cc1ccc(S(=O)(=O)O)cc1C`, the molecule was called inactive. On to `COc1ccc(/C=C/S(=O)(=O)NC(=O)c2ccc(C)cc2Cl)cc1`, for which the call was inactive. Take `CCCC(=O)OCC`: the molecule was classed as inactive. On to `CC(C)CC(C)(O)C#CC(C)(O)CC(C)C` (stereo not given), for which the call was inactive. Still for that read-out and setting: the value for `O=C(O)CC(O)C(=O)O` (stereo not given) was “inactive”.

As for `CC[C@H]1CC[C@H](NCc2cc3c(cc2OC)[C@H]2C[C@H]2C(=O)N3C)[C@H](c2ccccc2)N1`, the outcome was inactive. Consider `C1N2CN3CN1CN(C2)C3`, for which the molecule was called inactive.

For the molecule `CC(C)(O)c1coc(S(=O)(=O)NC(=O)Nc2c3c(cc4c2CCC4)CCC3)c1`, the call was inactive. With `Clc1nc(Cl)c(Cl)c(Cl)c1Cl`, the AC50 is 77.3 µM (active).

For `CC(C)CCO`, the outcome was inactive. `Oc1ccc2c(c1)-c1ccccc1C2`: the AC50 is 116 µM (active). As for `CCOC(=O)CC(CC(=O)OCC)(OC(C)=O)C(=O)OCC`, the molecule was classed as inactive. In the case of `O=P(OC(CCl)CCl)(OC(CCl)CCl)OC(CCl)CCl`, the AC50 is 44.9 µM (active). As to `Nc1nc2ncc(CNc3ccc(C(=O)N[C@@H](CCC(=O)O)C(=O)O)cc3)nc2c(=O)[nH]1`, the molecule was called inactive. Regarding `COc1cccc(-c2ccc(/C=C\CN3CCCCCC3)cc2Cl)c1`, the AC50 is 28.5 µM (active). For `CCCCC(CC)COC(=O)CCCCCCCCC(=O)OCC(CC)CCCC` (stereo not given), the concentration at half-maximal activity (AC50) is 68.5 µM (active). For `CCCCCCCCCCCCCCCO`, the result was inactive.

As to `O=C(O)CCN(C1(C(=O)NO)CCCC1)S(=O)(=O)c1ccc(Oc2ccc(F)cc2)cc1`, the molecule was called inactive. For the molecule `CCCCCCc1ccc(O)cc1O`, the AC50 is 95.4 µM (active). `C=CCCCCCCCCC(=O)O`: the result was inactive. For the molecule `O=C(CCCCCCCCc1cccnc1)N1CCC(C=C(c2ccccc2)c2ccccc2)CC1`, the call was inactive. As to `O=c1n(CC2CO2)c(=O)n(CC2CO2)c(=O)n1CC1CO1` (stereo not given), the AC50 is 27.8 µM (active). Regarding `CC(=O)OCCC(C)C`, the result was inactive. Take `CC(C)c1cccc(C(C)C)c1N1C(=O)c2ccc(O)cc2C1=O`: the AC50 is 4.05 µM (active). For the molecule `O=C(NS(=O)(=O)/C=C/c1ccccc1)c1ccc(F)cc1Cl`, the molecule was classed as inactive. In the case of `CC[C@H](C)C(=O)O[C@H]1C[C@@H](C)C=C2C=C[C@H](C)[C@H](CC[C@@H]3C[C@@H](O)CC(=O)O3)[C@H]21`, the AC50 is 28.9 µM (active).

Take `CC(=O)c1ccc2c(c1)[C@H](NC(=O)c1ccc(F)cc1)[C@@H](O)C(C)(C)O2`: the outcome was inactive. Turning to `CCCN(C1CCN(C(=O)C2CCNCC2)CC1)[C@@H]1CCc2ccc(OC)cc2C1`, the half-maximal activity concentration (AC50) was 67.5 µM (active). On to `COC(=O)CC(=O)OC`, for which the result was inactive. For the molecule `CCOCCO`, the result was inactive. In the case of `O=C(OC[C@H]1O[C@@H](OC(=O)c2cc(O)c(O)c(OC(=O)c3cc(O)c(O)c(O)c3)c2)[C@H](OC(=O)c2cc(O)c(O)c(OC(=O)c3cc(O)c(O)c(O)c3)c2)[C@@H](OC(=O)c2cc(O)c(O)c(OC(=O)c3cc(O)c(O)c(O)c3)c2)[C@@H]1OC(=O)c1cc(O)c(O)c(OC(=O)c2cc(O)c(O)c(O)c2)c1)c1cc(O)c(O)c(OC(=O)c2cc(O)c(O)c(O)c2)c1`, the result was inactive.
